# Data from PubChem BioAssay (NCI).
# This is part of a sample that, as a whole, favours compounds with a hit. Of some 79,000 tested, about 15% had one in any assay. Unmarked numbers belong to inactive results. Activity calls are given as the source filed them. No stated cut-off is given here; in the data, active means growth inhibition above about 70%; inactive means the rest.
# Columns and labels:
# [1] = NCI Yeast Anticancer Drug Screen. Data for the rad52 strain (AID 147);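 further: 0% = growth of vehicle-treated control cultures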; settings: S. cerevisiae rad52 mutant growth inhibition, stronger effect = higher value
# In short: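 Measured: yeast growth inhibition. System: strain with a defined DNA damage repair alteration. Reference: vehicle-treated control cultures.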
# [2] = NCI Yeast Anticancer Drug Screen. Data for the wt1 strain (AID 149);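 further: 0% = growth of vehicle-treated wt1 cultures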; settings: S. cerevisiae wt1 strain (SPY 50644) growth inhibition, stronger effect = higher value
# In short: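 Each compound is tested on wt1 yeast and the loss of growth versus vehicle gives the inhibition value.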
# [3] = NCI Yeast Anticancer Drug Screen. Data for the rad50EPP+ strain (AID 151);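 further: 0% = growth of vehicle-treated control cultures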; settings: S. cerevisiae rad50 mutant strain, stronger effect = higher value
# In short: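 One strain with a rad50 alteration (rad50EPP+) was compound-treated, its growth then compared to that of vehicle controls.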
# [4] = NCI Yeast Anticancer Drug Screen. Data for the rad50 strain (AID 155);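 further: 0% = growth of vehicle-only cultures of the same strain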; settings: S. cerevisiae rad50 strain growth inhibition, stronger effect = higher value
# In short: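 Vehicle-treated cultures provide the reference for the growth inhibition reported for compound-exposed, repair-deficient yeast.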
# [5] = NCI Yeast Anticancer Drug Screen. Data for the mec2-1 strain (AID 157); settings: S. cerevisiae mec2-1 strain, stronger effect = higher value
# In short: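 Test agents were screened against the mec2-1 yeast strain, with defined DNA repair or cell cycle alteration. Growth was scored as inhibition against vehicle-only controls.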
# [6] = NCI Yeast Anticancer Drug Screen. Data for the rad14 strain (AID 159);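 further: 0% = growth of vehicle-treated control cultures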; settings: S. cerevisiae rad14 strain growth inhibition, stronger effect = higher value
# In short: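 Inhibition of growth is reported for a repair-deficient yeast mutant following compound treatment, calculated relative to cultures that received vehicle.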
# [7] = NCI Yeast Anticancer Drug Screen. Data for the sgs1 mgt1 strain (AID 161);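 further: 0% = growth of cultures given vehicle only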; settings: S. cerevisiae sgs1 mgt1 strain, stronger effect = higher value
# In short: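 Read-out: growth inhibition vs vehicle controls. Cells: mutant yeast strain deficient in DNA damage repair.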
# [8] = NCI Yeast Anticancer Drug Screen. Data for the CLN2oe strain (AID 163);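 further: 0% = growth of vehicle-only control cultures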; settings: S. cerevisiae CLN2oe strain, stronger effect = higher value
# In short: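 Here, growth inhibition in a cell-cycle-altered yeast strain after compound exposure was quantified against vehicle control growth.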
# [9] = NCI Yeast Anticancer Drug Screen. Data for the cln2 rad14 strain (AID 165);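 further: 0% = growth equal to vehicle treated cultures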; settings: S. cerevisiae cln2 rad14 strain, stronger effect = higher value
# In short: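 Growth of compound-exposed yeast (cln2 rad14 genotype) measured and expressed as inhibition relative to vehicle.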
# [10] = NCI Yeast Anticancer Drug Screen. Data for the bub3 strain (AID 167); settings: S. cerevisiae bub3 mutant strain, stronger effect = higher value
# In short: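 Mutant yeast screening strain plus compound; vehicle-treated cultures serve as the 0% inhibition reference.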
# [11] = NCI Yeast Anticancer Drug Screen. Data for the mlh1 strain (AID 171);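 further: 0% = growth of vehicle-treated control cultures of the same strain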; settings: S. cerevisiae mlh1 strain growth inhibition, stronger effect = higher value
# In short: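 Here the genetically defined yeast mutant is grown with each compound, and the extent to which its growth falls below that of vehicle-exposed cells is reported.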
# [12] = NCI Yeast Anticancer Drug Screen. Data for the sgs1 strain (AID 173);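 further: 0% = growth of vehicle-only control cultures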; settings: S. cerevisiae sgs1 mutant, stronger effect = higher value
# In short: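 Relative growth inhibition, referenced to vehicle, was determined in a yeast strain with a defined alteration affecting DNA damage repair or cell cycle control after compound exposure.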
# [13] = NCI Yeast Anticancer Drug Screen. Data for the mlh1 rad18 strain (AID 175); settings: S. cerevisiae mlh1 rad18 strain growth inhibition, stronger effect = higher value
# In short: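 In this whole-cell yeast screen, a strain with altered DNA damage repair is challenged with compound, and its growth is measured against matched vehicle-treated controls.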
# [14] = NCI Yeast Anticancer Drug Screen. Data for the rad18 strain (AID 177); settings: S. cerevisiae rad18 mutant growth inhibition, stronger effect = higher value
# In short: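 Screen uses a yeast strain with a defined lesion in DNA damage repair; compound effect is read as loss of growth compared to untreated vehicle cultures.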
# [15] = at 5.0 µM (retest, dose inferred, filed as 0.5)
# [16] = at 50.0 µM (retest, dose inferred, filed as 5.0)
smiles,measurement,setting,value
COc1ccc(S(=O)(=O)N/N=C\c2cc([N+](=O)[O-])cc(I)c2O)c(OC)c1OC,growth inhibition,[1]; at 1.2 µM,0%
same,growth inhibition,[1]; at 3.7 µM,9%
same,growth inhibition,[1]; at 11.0 µM,20%
same,growth inhibition,[1]; at 33.0 µM,42%
same,growth inhibition,[1]; at 100.0 µM,94% (active)
same,growth inhibition,[2]; at 1.2 µM,-7%
same,growth inhibition,[2]; at 3.7 µM,-8%
same,growth inhibition,[2]; at 11.0 µM,-8%
same,growth inhibition,[2]; at 33.0 µM,9%
same,growth inhibition,[2]; at 100.0 µM,49%
same,growth inhibition,[3]; at 1.2 µM,-5%
same,growth inhibition,[3]; at 3.7 µM,-6%
same,growth inhibition,[3]; at 11.0 µM,-5%
same,growth inhibition,[3]; at 33.0 µM,17%
same,growth inhibition,[3]; at 100.0 µM,63%
same,growth inhibition,[4]; at 1.2 µM,-7%
same,growth inhibition,[4]; at 3.7 µM,-7%
same,growth inhibition,[4]; [15],10%
same,growth inhibition,[4]; at 11.0 µM,23%
same,growth inhibition,[4]; at 33.0 µM,64%
same,growth inhibition,[4]; [16],72% (active)
same,growth inhibition,[4]; at 50.0 µM,92.9% (active)
same,growth inhibition,[4]; at 100.0 µM,95% (active)
same,growth inhibition,[5]; at 1.2 µM,-2%
same,growth inhibition,[5]; at 3.7 µM,-6%
same,growth inhibition,[5]; [15],14%
same,growth inhibition,[5]; at 11.0 µM,-7%
same,growth inhibition,[5]; at 33.0 µM,15%
same,growth inhibition,[5]; [16],76% (active)
same,growth inhibition,[5]; at 50.0 µM,73% (active)
same,growth inhibition,[5]; at 100.0 µM,83% (active)
same,growth inhibition,[6]; at 1.2 µM,-3%
same,growth inhibition,[6]; at 3.7 µM,4%
same,growth inhibition,[6]; at 11.0 µM,13%
same,growth inhibition,[6]; at 33.0 µM,39%
same,growth inhibition,[6]; at 100.0 µM,96% (active)
same,growth inhibition,[7]; [15],13%
same,growth inhibition,[7]; [16],74% (active)
same,growth inhibition,[7]; at 50.0 µM,88.3% (active)
same,growth inhibition,[8]; at 1.2 µM,-6%
same,growth inhibition,[8]; at 3.7 µM,-10%
same,growth inhibition,[8]; at 11.0 µM,-8%
same,growth inhibition,[8]; at 33.0 µM,18%
same,growth inhibition,[8]; at 100.0 µM,93% (active)
same,growth inhibition,[9]; [15],-8%
same,growth inhibition,[9]; [16],46%
same,growth inhibition,[9]; at 50.0 µM,11.1%
same,growth inhibition,[10]; at 1.2 µM,-13%
same,growth inhibition,[10]; at 3.7 µM,-15%
same,growth inhibition,[10]; [15],1%
same,growth inhibition,[10]; at 11.0 µM,-5%
same,growth inhibition,[10]; at 33.0 µM,15%
same,growth inhibition,[10]; [16],68%
same,growth inhibition,[10]; at 50.0 µM,25.8%
same,growth inhibition,[10]; at 100.0 µM,86% (active)
same,growth inhibition,[11]; at 1.2 µM,0%
same,growth inhibition,[11]; at 3.7 µM,-8%
same,growth inhibition,[11]; at 11.0 µM,0%
same,growth inhibition,[11]; at 33.0 µM,29%
same,growth inhibition,[11]; at 100.0 µM,88% (active)
same,growth inhibition,[12]; at 1.2 µM,-5%
same,growth inhibition,[12]; at 3.7 µM,-8%
same,growth inhibition,[12]; at 11.0 µM,9%
same,growth inhibition,[12]; at 33.0 µM,45%
same,growth inhibition,[12]; at 100.0 µM,97% (active)
same,growth inhibition,[13]; [15],15%
same,growth inhibition,[13]; [16],73% (active)
same,growth inhibition,[13]; at 50.0 µM,85.5% (active)
same,growth inhibition,[14]; at 1.2 µM,-1%
same,growth inhibition,[14]; at 3.7 µM,0%
same,growth inhibition,[14]; at 11.0 µM,13%
same,growth inhibition,[14]; at 33.0 µM,37%
same,growth inhibition,[14]; at 100.0 µM,93% (active)
CCCCCC#CCOC(=O)C(=[N+]=[N-])P(=O)(c1ccccc1)c1ccccc1,growth inhibition,[1]; at 1.2 µM,7%
same,growth inhibition,[1]; at 3.7 µM,16%
same,growth inhibition,[1]; at 11.0 µM,7%
same,growth inhibition,[1]; at 33.0 µM,10%
same,growth inhibition,[1]; at 100.0 µM,96% (active)
same,growth inhibition,[2]; at 1.2 µM,3%
same,growth inhibition,[2]; at 3.7 µM,-2%
same,growth inhibition,[2]; at 11.0 µM,3%
same,growth inhibition,[2]; at 33.0 µM,-2%
same,growth inhibition,[2]; at 100.0 µM,96% (active)
same,growth inhibition,[3]; at 1.2 µM,21%
same,growth inhibition,[3]; at 3.7 µM,13%
same,growth inhibition,[3]; at 11.0 µM,26%
same,growth inhibition,[3]; at 33.0 µM,14%
same,growth inhibition,[3]; at 100.0 µM,6%
same,growth inhibition,[4]; at 1.2 µM,14%
same,growth inhibition,[4]; at 3.7 µM,21%
same,growth inhibition,[4]; [15],-6%
same,growth inhibition,[4]; at 11.0 µM,13%
same,growth inhibition,[4]; at 33.0 µM,13%
same,growth inhibition,[4]; [16],94% (active)
same,growth inhibition,[4]; at 50.0 µM,87.8% (active)
same,growth inhibition,[4]; at 100.0 µM,95% (active)
same,growth inhibition,[5]; at 1.2 µM,11%
same,growth inhibition,[5]; at 3.7 µM,7%
same,growth inhibition,[5]; [15],-6%
same,growth inhibition,[5]; at 11.0 µM,-3%
same,growth inhibition,[5]; at 33.0 µM,-4%
same,growth inhibition,[5]; [16],97% (active)
same,growth inhibition,[5]; at 50.0 µM,90.5% (active)
